{"source": "PubChem BioAssay", "note": "Inconclusive results are not listed. Values without a mark were called inactive.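 The calls were made as follows: active = viability at or below 27.92% in each of two runs, the all-compound median minus 4 SD; inconclusive = no clear call, values can overlap the other calls; inactive = the rest.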", "data": [{"assay": "viability of PTEN-null HCT116 cells – cell-based, HCT116 clonal line, CellTiter-Glo, pilot screen (AID 824);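 also: 0% = 20 µM Hyamine control and 100% = vehicle cell control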", "conditions": "HCT116 PTEN-deleted viability, 60 h, at 10 µM, active compounds read low", "units": {"viability": "%"}, "values": [{"compound": "CN(C)CCNC(=O)c1ccc2c(c1)N(Cc1ccc(F)cc1)CCS2", "viability": 55.1}, {"compound": "c1ccc2c(c1)nc1n2CCN1CCNC1CCCCC1", "viability": 98.6}, {"compound": "COC(=O)c1ccsc1NC(=O)C1=COCCO1", "viability": 102}, {"compound": "c1coc(-c2nc(-c3ccco3)c(-c3ccco3)nc2-c2ccco2)c1", "viability": 86.5}, {"compound": "COc1cc2c(cc1OC)CN(C(=O)C(C)(C)C)CC2", "viability": 96.7}, {"compound": "CCOCN(C(=O)Cn1c(CO)nc2ccccc21)c1c(C)cccc1CC", "viability": 94.4}, {"compound": "CC(C)OC(=O)c1nnc(Cc2ccc(F)cc2)o1", "viability": 107}, {"compound": "CN(C)Cc1c(O)ccc2occ(C(O)c3ccccc3)c12", "note": "(stereo not given)", "viability": 82.5}, {"compound": "COc1ccc(N2CCN(C3CC(=O)N(C)C3=O)CC2)cc1", "note": "(stereo not given)", "viability": 100}, {"compound": "CC1CCN(c2nc(-c3ccncc3)nc3ccccc23)CC1", "viability": 58.7}, {"compound": "Clc1ccccc1OCCN1CCCCC1", "viability": 96.2}, {"compound": "CCOC(=O)C1=C(C)NC(C)=C(C(=O)OCC)C1C(=O)O", "viability": 90}, {"compound": "CC(=O)Nn1cc2c(=O)n(C)c(=O)n(C)c2c1", "viability": 99.7}, {"compound": "CCc1nnc(NC(=O)CCN2C(=O)CCC2=O)s1", "viability": 93.6}, {"compound": "C/C(NCCN1CCOCC1)=C(\\C#N)C(N)=O", "viability": 97.6}, {"compound": "COc1ccc(CCNC(=O)CCn2c(=O)oc3ccccc32)cc1OC", "viability": 97.9}, {"compound": "Cc1ccc(-c2nc(CS(=O)(=O)CC(=O)N3CCc4ccccc4C3)c(C)o2)cc1", "viability": 68.9}, {"compound": "Cc1ccc(-c2nn3c(C)nnc3s2)cc1NC(=O)c1ccc(OC(C)C)cc1", "viability": 68.4}, {"compound": "COc1ccc(C(=O)Nc2nncs2)cc1S(=O)(=O)N1CC(c2ccccc2)CC1=O", "note": "(stereo not given)", "viability": 87}, {"compound": "CC(C)CC(NS(=O)(=O)c1ccc2c(c1)oc(=O)n2C)C(=O)NC1CCCc2ccccc21", "note": "(stereo not given)", "viability": 71.8}, {"compound": "O=C(NCc1cccs1)C1CCN(S(=O)(=O)c2cccc3cccnc23)CC1", "viability": 90.7}, {"compound": "Cc1sc2ncnc(NCc3ccco3)c2c1C", "viability": 62.3}, {"compound": "CC(=O)Oc1cccc(N2C(=O)C3C(C2=O)C2C=CC3C23CC3)c1", "note": "(stereo not given)", "viability": 101}, {"compound": "Cc1cc(N2C(=O)C3CC=CCC3C2=O)cc(C)c1Br", "note": "(stereo not given)", "viability": 95.2}, {"compound": "Cn1c(C(=O)N2CCC(C(N)=O)CC2)cc2c(=O)n(C)c3ccccc3c21", "viability": 99.3}, {"compound": "COc1ccccc1N1CCN(C(=O)c2sc3nc(-c4ccc(F)cc4)cn3c2C)CC1", "viability": 58.8}, {"compound": "CC(C)CNS(=O)(=O)c1ccc(S(=O)(=O)N2CCN(CCC#N)CC2)cc1", "viability": 103}, {"compound": "CCCN1Cc2cccc(C(=O)Nc3ccc4c(c3)OCCO4)c2C1=O", "viability": 97.2}, {"compound": "CCOC(=O)CN1CC23C=CC(O2)C(C(=O)NC2CCCCCC2)C3C1=O", "note": "(stereo not given)", "viability": 94.5}, {"compound": "Cc1nnc(NC(=O)CSc2nnc(Cc3cccn3C)n2C)s1", "viability": 104}]}]}
